# D1 agonist = human D1 receptor agonism | P21728 | HEK293 T-REx D1 cells, calcium flux, agonist mode | AID 504660 | activation, % at 2 µM | 360,000 tested, 1% active; note: 0% is about no effect
#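 Tetracycline-induced HEK293 TREx D1 cells, force-coupled to calcium signalling, were dye-loaded with a no-wash calcium kit. Compound was pin-added after a 10 s baseline. Fluorescence was read kinetically at 1 cycle/s for 180 s, with calcium rises flagged as agonism.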
# TRHR ag = agonists of human TRH receptor; TRHR cells, calcium flux fluo-8, FDSS agonist mode; activation, % at 2 µM; AID 493084; P34981; 360,000 tested, 0.18% active; note: 0% is about no effect
# Target sequence (P34981 whole entry, looked up): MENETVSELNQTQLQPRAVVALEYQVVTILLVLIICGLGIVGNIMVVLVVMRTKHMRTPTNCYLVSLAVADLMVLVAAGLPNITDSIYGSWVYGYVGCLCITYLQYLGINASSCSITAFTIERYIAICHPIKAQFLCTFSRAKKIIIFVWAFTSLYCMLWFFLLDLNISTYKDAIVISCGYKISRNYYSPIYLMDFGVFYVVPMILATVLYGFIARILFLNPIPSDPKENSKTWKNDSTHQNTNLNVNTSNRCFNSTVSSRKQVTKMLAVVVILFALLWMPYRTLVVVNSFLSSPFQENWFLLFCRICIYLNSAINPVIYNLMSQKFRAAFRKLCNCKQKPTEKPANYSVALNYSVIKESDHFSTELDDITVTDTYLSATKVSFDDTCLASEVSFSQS
#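 Fluo-8-loaded TRHR cells; 10 s baseline, compound added, kinetic Ca2+ fluorescence read 1/s, agonist mode.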
# D1 potentiator = enhances dopamine response at the human D1 receptor | P21728 | HEK293 TREx D1 cells, calcium flux, dopamine EC20 potentiation | potentiation, % at 10 µM | 360,000 tested, 0.036% active | AID 504651; in the data active = potentiation above about 30%; note: 0% is about no effect
# TRHR enhancer = allosteric enhancers of human TRH receptor | P34981 | TRHR cells, fluo-8 calcium fluorescence, EC20 TRH enhancement | enhancement, % at 2 µM | 360,000 tested, 0.66% active | AID 493056; in the data active = enhancement above about 30%; note: 0% is about no effect
#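 Enhancer read-out: after compound pinning and an initial kinetic agonist-mode read, an EC20 of TRH (10 nM final) was injected and fluo-8 calcium signal (Ex 480/Em 530) followed at 1 s/cycle for 100 cycles in TRHR-expressing cells.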
# D1 antag = antagonists of human D1 dopamine receptor. activity change, negative = inhibition, % at 10 µM. 360,000 tested, 3.2% active. HEK293 TREx D1 cells, calcium flux, dopamine EC80; stronger effect = lower value. P21728; in the data active = activity change below about -30%; note: % is set by controls: 0 for no effect and ±100 for the full control effect
#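 After overnight tetracycline induction at 30 C, force-coupled D1 HEK293 cells took up a no-wash calcium dye at room temperature. Compounds were added and monitored 180 s, and the response to EC80 dopamine was then recorded.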
# USP1-UAF1 inh = blocks the human USP1/UAF1 deubiquitinase complex; O94782; recombinant USP1/UAF1, Ub-Rhodamine cleavage fluorescence; Potency, µM (highest dose often 57.1 µM), without a hit: top-dose activity change, negative = inhibition, most hits filed as inhibitors; 390,000 tested, 0.23% active; active = well fitted inhibition curve with a large enough effect; note: potency is the fitted concentration of half-maximal effect; % is set by controls: 0 for no effect and ±100 for the full control effect; nearly all actives have a fitted effect of over 60% in size
#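 Step one: compound is pinned into 1nM USP1/UAF1 in HEPES pH 7.8 buffer with TCEP. Step two: 15 min room-temperature incubation. Step three: Ub-Rho (150nM final) starts cleavage, tracked by fluorescence over six one-minute reads.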
# * hit, by the source's call; ? = inconclusive; · = not tested or not shown; ! = not active in a repeat. Most compounds without a hit are left out; they make up all but 4.4% or so of the library. Cut-off read from the data, not from the text of the source, unless noted: active = activation above about 30%; inactive = the rest.
SMILES,D1 agonist,TRHR ag,D1 potentiator,TRHR enhancer,D1 antag,USP1-UAF1 inh
Fc1ccc(SCCc2ccncc2)cc1,8.9,-0.5,-9.6,-2.3,-34.2*!,-11.5%
Cc1ccsc1CCN1C(=O)N(c2ccccc2)C(=O)C1CC(=O)Nc1ccc(Cl)cc1 (configuration not stated),9.4,2.6,-4.8,0.2,-35.7*,-2.6%
CN1C(=O)C2(Nc3ccccc3-c3nc4ccccc4n32)c2ccccc21 (configuration not stated),2.1,0.4,4.4,0.5,-9.9,-21.0%
N#C/C(=C/c1ccncc1)c1nc2ccccc2c(=O)[nH]1,4.2,3.6,0.1,2.4,-11.6,-11.9%
Cc1ccc(NC(=O)Cn2c(=O)c(C(F)(F)F)nc3ccccc32)c(C)c1,0.8,0.4,-1.6,-3.5,-22.6,?
CC(C)C[C@H](NC(=O)N1CC(=O)Nc2ccccc21)C(=O)N[C@H](C(=O)O)c1ccccc1,-0.3,-0.1,-0.9,32.7*,-26.6,-7.2%
CCCN(CCC)C(=O)Cn1c(=O)n(CCCCCC(=O)NCc2ccc3c(c2)OCO3)c(=O)c2sccc21,-1.4,-2.1,0.1,-12.3,-9.3,-15.6%
CC(C)N1CCc2c(sc(NC(=S)NC(=O)c3ccccc3)c2C#N)C1,25.6,8.7,-3.4,9.9,-26.2,-5.2%
O=S(=O)(NCCN1CCOCC1)c1cc(Cl)c(Cl)cc1Cl,6.2,1.3,-5.0,-11.5,-31.3*,-4.5%
Cc1cc(C)c(NC(=O)Cn2c(=O)oc3cc(S(=O)(=O)N4CCCCCC4)ccc32)c(C)c1,3.1,-0.8,-2.7,1.8,-19.3,-15.1%
S=c1[nH]c(-c2ccccc2)cn1/N=C/c1cccc2ccccc12,6.1,0.9,1.8,34.3*,-2.2,-18.2%
COc1cc2cc(CNc3ccccc3)c(=O)n(CC(=O)Nc3ccc(C)c(Cl)c3)c2cc1OC,30.4*,-1.1,-1.0,1.3,6.5,?
Clc1ccc(CSc2snnc2-c2ccccc2)c(Cl)c1,51.1*,-0.9,-5.2,0.1,-10.0,-10.3%
COc1ccc(N(CC(=O)Nc2cccc(OC)c2)S(=O)(=O)c2c(C)nn(C)c2C)cc1,2.0,0.2,3.2,5.9,0.4,-12.7%
c1ccc2c(c1)ncn2CCN1CCCCC1,2.9,0.3,-16.1,0.8,-71.5*,-3.7%
Cn1ncc2c(=O)n(CC(=O)NC34CC5CC(CC(C5)C3)C4)cnc21,1.6,0.6,2.5,-1.1,-34.0*,-23.4%
COc1ccc(S(=O)(=O)NCCc2sc(-c3ccccc3)nc2C)cc1F,6.9,-0.3,-3.6,-3.4,-7.6,-26.5%
Cc1ccc(C(C)C)c(OCC(=O)NCC2(N3CCOCC3)CCCCC2)c1,0.0,0.8,2.5,15.5,-10.0,-12.5%
Cc1cccc(CNC(=O)c2cnc3c(-c4cccc(C)c4)c(C)nn3c2C)c1,0.2,0.7,-6.0,2.0,-33.2*,?
Cc1ccc(C)c(N2CCN(C(=O)C3CCN(C(=O)c4cc5sccc5n4C)CC3)CC2)c1,6.2,0.0,0.8,1.2,-64.5*,-10.9%
Cc1ccc(CC(=O)Nc2c(C(=O)N3CCN(c4ccccc4F)CC3)oc3ccccc23)cc1,0.5,-0.7,0.2,-0.2,-13.6,10.1%
O=C(COc1ccccc1Cl)NCC1(N2CCOCC2)CCCCC1,-2.9,-3.0,-0.3,1.0,-3.4,-11.3%
CCN(CC)C(=O)CSc1nnc2[nH]c(=O)cc(C)n12,0.3,0.6,-1.6,0.1,·,-18.1%
CN1C/C(=C/c2ccncc2)C(=O)/C(=C/c2ccncc2)C1,1.6,0.3,-5.1,-5.0,6.6,-0.6%
CSc1nc2ccc(S(=O)(=O)N3CCOCC3)cc2s1,0.1,0.1,-5.8,-8.0,-0.8,-6.0%
Cc1ccc(C(=O)NCCc2csc(C)n2)cc1,-1.4,-0.6,-3.5,12.8,-26.7,-4.8%
